In PubChem BioAssay (NCATS):
Inconclusive results are not listed. Unmarked numbers belong to inactive results. Calls of active or inactive are those of the source. Calls come from the whole dose curve; as a rule, active = well fitted inhibition curve with a large enough effect; inconclusive = small, poorly fitted or top-dose-only effect; inactive = no such curve, though single readings can be large or run the other way.

Test: Primary fluorescence-based thiol-reactive (MSTI) qHTS assay for identification of artifact compounds. (AID 1845221); note: nearly all actives have a fitted effect of over 65% in size;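 for activity change, negative = thiol reactive: thiol-reactive compounds lower the probe fluorescence signal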
Conditions: MSTI thiol-reactivity probe, 1 h; series mostly up to 53.8 µM; activity change, negative = thiol reactive: at the top concentration
Summary of the method: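 MSTI probe at 4 uM final in 2% DMSO/PBS pH 7.4; compounds, 1 h at room temperature in dark. Fluorescence Ex/Em 525/598 nm, normalised to Acetyl-MSTI and MSTI, fitted to 4-parameter Hill.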
Potency is the fitted concentration of half-maximal effect.

Structure (SMILES)	activity change, negative = thiol reactive	Potency
CC(C)Oc1ccc(-c2nc(-c3cccc4c3CCC4NCCC(=O)O)no2)cc1C#N (stereo not given)	114%	
C/C=C1/[C@H](O[C@@H]2O[C@H](CO)[C@@H](O)[C@H](O)[C@H]2O)OC=C(C(=O)OC)[C@H]1CC(=O)OCCc1ccc(O)c(O)c1		2.07 µM (active)
COc1c2cc(c(O)c1OC)CCCCC(O)CCc1ccc(O)c-2c1 (stereo not given)	43.4%	
COC(=O)C1=CO[C@@H](O[C@@H]2O[C@H](CO)[C@@H](O)[C@H](O)[C@H]2O)[C@@H]2[C@@H](C)[C@@H](O)C(O)[C@H]12 (stereo not given in full)	-1.39% [at 25.6 µM]	
CC1(C)CC[C@]2(C(=O)O[C@@H]3O[C@H](CO)[C@@H](O)[C@H](O)[C@H]3O)CC[C@]3(C)C(=CCC4[C@@]5(C)CC[C@H](O[C@@H]6O[C@H](C(=O)O)[C@@H](O)[C@H](O)[C@H]6OC6OC(CO)C(O)C(O)C6O)C(C)(C)C5CC[C@]43C)[C@@H]2C1 (stereo not given in full)	43.7% [at 11.5 µM]	
COC(=O)C1=COC(O[C@@H]2O[C@H](COC(=O)/C=C/c3ccc(O)cc3)[C@@H](O)[C@H](O)[C@H]2O)C2C(CO)=CCC12 (stereo not given in full)	3.13% [at 25.6 µM]	
NC(Cc1c[nH]c2ccc(O)cc12)C(=O)O (stereo not given)		16.8 µM (active)
COc1cccc2c1c(O)c(C(=O)N(C)c1ccc(C(F)(F)F)cc1)c(=O)n2C	5.34%	
CCC1OC(=O)C(C)CC(C)C(=O)/C(C)=C/C(C)C(=O)/C=C/C1(C)O (stereo not given)	18.9%	
CC1(C)OC(=O)C=C[C@@]2(C)C1CC(=O)[C@]1(C)C2CC[C@@]2(C)[C@H](c3ccoc3)OC(=O)[C@H]3O[C@]321 (stereo not given in full)	62.2% [at 25.6 µM]	
